The list is not random: actives were taken first. Their share in the collection is about 1.3%.
GRK2 inh: blocks RNA aptamer binding to human GRK2 | P25098 | bead flow cytometry, FAM-aptamer displacement from GRK2 | inhibition of aptamer binding, % at 10 µM | actives 0.59% (n = 330,000) | AID 488847;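 active = inhibition of aptamer binding above 40%, roughly 3 SD of noise, on plates passing a quality check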;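 note: median bead fluorescence of bound FAM aptamer so fluorescent compounds give negative values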
NTR1 ag: agonists of human neurotensin receptor NTR1. P30989. NTR1-U2OS beta-arrestin-GFP spot imaging, agonist mode. activation, % at 20 µM. actives 0.17% (n = 330,000). AID 493036;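 active = activation at or above 40% of the spot to cytoplasm intensity ratio, with at least 20 cells analyzed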
VLA-4 inh: inhibition in a human VLA-4 binding assay; VLA-4 expressing cells, ligand binding flow cytometry; inhibition, % (about 7 µM as worked out from the volumes in the protocol); actives 0.2% (n = 330,000); in the data active = inhibition above about 50%
Target sequence (P13612 whole entry, looked up): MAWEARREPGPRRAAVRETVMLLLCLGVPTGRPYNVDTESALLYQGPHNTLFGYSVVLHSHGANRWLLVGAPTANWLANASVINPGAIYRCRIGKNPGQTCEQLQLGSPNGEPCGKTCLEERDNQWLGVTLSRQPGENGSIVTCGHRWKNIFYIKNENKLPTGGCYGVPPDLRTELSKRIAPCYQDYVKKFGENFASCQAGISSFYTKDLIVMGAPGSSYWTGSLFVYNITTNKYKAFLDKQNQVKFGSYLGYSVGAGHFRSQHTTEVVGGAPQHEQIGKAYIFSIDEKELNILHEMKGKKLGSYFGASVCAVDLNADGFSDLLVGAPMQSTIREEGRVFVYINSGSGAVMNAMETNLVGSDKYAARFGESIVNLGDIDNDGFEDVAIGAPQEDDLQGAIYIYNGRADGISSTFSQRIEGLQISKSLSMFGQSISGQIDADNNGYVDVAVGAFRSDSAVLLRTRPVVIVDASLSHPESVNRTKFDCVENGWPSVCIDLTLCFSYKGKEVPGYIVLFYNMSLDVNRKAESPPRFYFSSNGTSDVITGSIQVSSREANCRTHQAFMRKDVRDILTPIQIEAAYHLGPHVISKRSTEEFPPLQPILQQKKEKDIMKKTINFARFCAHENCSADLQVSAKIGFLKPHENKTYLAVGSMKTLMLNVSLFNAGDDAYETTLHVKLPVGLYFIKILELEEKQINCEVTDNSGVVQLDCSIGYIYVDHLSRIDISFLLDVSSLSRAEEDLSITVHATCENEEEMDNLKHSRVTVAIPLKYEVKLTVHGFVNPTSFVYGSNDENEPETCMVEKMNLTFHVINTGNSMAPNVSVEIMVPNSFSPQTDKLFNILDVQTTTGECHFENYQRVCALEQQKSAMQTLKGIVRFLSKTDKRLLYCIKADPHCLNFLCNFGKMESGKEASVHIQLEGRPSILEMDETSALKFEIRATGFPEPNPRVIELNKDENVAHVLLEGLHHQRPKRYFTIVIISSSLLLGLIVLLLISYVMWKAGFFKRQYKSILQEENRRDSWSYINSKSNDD
A1 inh: inhibitors of the anti-apoptotic protein A1, read as caspase activation; AID 2462; MEF A1-2A-BIM cells, Caspase-Glo 3/7 luminescence, 3 h; percent of clofoctol response, vehicle zero; caspase activation, % (no concentration beside the values); actives 0.066% (n = 330,000);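 active = over half of replicate activation scores above 10%, or exactly half above 10 with the replicate mean above 10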
Beta2AR agonist: human beta-2 adrenergic receptor agonism by FAP. P07550. AID 504454. Am2.2-beta2AR cells, FAP receptor internalization, flow cytometry. response, % (no concentration beside the values). actives 0.43% (n = 340,000);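 active = response above a set limit, near 3 SD of response in nonfluorescent compounds, cut at about 42% in these data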
GRK2 CP1: confirmation of human GRK2 inhibitors displacing RNA aptamer; shares compounds with GRK2 inh; bead-bound GRK2, FAM-aptamer displacement, flow cytometry; aptamer displacement, % at 10 µM; actives 4% (n = 2,000); AID 504451;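 active = aptamer displacement above 40%, near three times the noise of non-fluorescent compounds, on plates passing quality checks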;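 note: negative values mostly reflect intrinsic compound fluorescence rather than true enhancement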
Aptamer quench: quenches fluorescent RNA aptamer, GRK2 hit artifact; shares compounds with GRK2 inh; Fluorescent RNA aptamer beads, quenching, flow cytometry; hits give high values; fluorescence change (kMESF span), kMESF (no concentration beside the values); 110 tested, under 10 active; AID 504521;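 active = compounds whose bead fluorescence drops by more than 37 kMESF across the dose range, marking them as dye quenchers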
Aptamer quench SP: quenches fluorescent RNA aptamer, GRK2 hit artifact; shares compounds with GRK2 inh; Carboxyfluorescein RNA aptamer on beads, flow cytometry quenching; hits give low values; fluorescence response (% of DMSO), % at 10 µM; 2,000 tested, under 10 active; AID 504580;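 active = compounds that quench the bead-bound fluorescent RNA probe, cutting fluorescence to under half of the solvent control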;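 note: counterscreen run without GRK2 so only probe quenching by compound is measured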
GRK2 CP2: confirmation of human GRK2 inhibitors binding RNA aptamer site; shares compounds with GRK2 inh; bead-bound GRK2, FAM-aptamer displacement, flow cytometry; inhibition of aptamer binding, % at 10 µM; 360 tested, under 10 active; AID 504782;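 active = inhibition of aptamer binding above 40%, about triple the noise seen with nonglowing compounds, on plates passing quality control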;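 note: negative values mostly come from compounds that fluoresce themselves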
FAM quench SP: counter-screen for GRK2 binding hits: quenchers of fluorescent RNA aptamer; fluorescence response vs DMSO, % at 10 µM; 360 tested, under 10 active; shares compounds with GRK2 inh; carboxyfluorescein RNA aptamer beads, flow cytometry quenching; hits give low values;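 active = response vs DMSO under 50%, meaning signal dropped by over half, treated as fluorescence quencher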;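 note: labelled aptamer on streptavidin beads without GRK2 as a quench counter-screen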
Large screens that a line does not name were inactive (follow-up assays come after a bar, where shown).

Cc1oc(-c2ccccc2F)nc1CN1CCC(C(=O)NC2CCCCCCC2)CC1	none (no result: GRK2 inh, NTR1 ag, VLA-4 inh, A1 inh)
COCCCNC(=O)CNC(=O)c1nn(-c2ccc(OC)cc2OC)c(=O)c2ccccc12	none | GRK2 CP1 inactive | Aptamer quench SP inactive
O=C(c1cc(COc2ccc(F)cc2Cl)on1)N1C[C@H]2CC[C@H]1C2	none
CC(=O)N(c1ccccc1)c1ccc([N+](=O)[O-])cc1[N+](=O)[O-]	none | GRK2 CP2 inactive | FAM quench SP inactive
CCCCCCCC(=O)Nc1ccc(C(=O)N/N=C/c2cccc([N+](=O)[O-])c2)cc1	none
CCOC(=O)c1cc(-c2ccccc2C)nn1CC1CC(c2cccnc2)=NO1 (stereo unspecified)	none
O=C(O)/C=C/C(=O)Nc1ccc(Cc2ccc(NC(=O)/C=C/C(=O)O)cc2)cc1	none | GRK2 CP1 inactive | Aptamer quench SP inactive
COc1ccc(OC)c(C(=O)CN2C(=O)C(=O)N(C3CCCC3)C2=O)c1	none
O=[N+]([O-])c1cc(/C=N/Nc2nc3ccccc3[nH]2)c(O)cc1O	GRK2 inh 45.0 (no result: NTR1 ag, Beta2AR agonist) | GRK2 CP1 inactive | Aptamer quench SP inactive
NC(=O)c1cc(S(=O)(=O)N2CCOCC2)cs1	none
CS(=O)(=O)c1ccccc1C(=O)N(CCc1ccccc1)Cc1ccccc1	none
COc1cc(NC(C(=O)Nc2cccc(C(C)=O)c2)c2ccccc2)cc(OC)c1OC (stereo unspecified)	GRK2 inh 76 | GRK2 CP2 inactive | FAM quench SP inactive
O=C(COC(=O)/C=C/c1ccco1)Nc1cc(S(=O)(=O)N2CCOCC2)ccc1Cl	GRK2 inh 59 | GRK2 CP1 inactive | Aptamer quench SP inactive
CCN(CC)c1ccc(S(=O)(=O)N2CCOCC2)cc1NC(=O)CSC(=S)N1CCCC1	none
O=C(O)c1ccccc1-c1ccc(/C=c2\sc3nc4cc(Br)cnc4n3c2=O)o1	GRK2 inh 99 | GRK2 CP1 90 | Aptamer quench inactive | Aptamer quench SP inactive
CN=c1scc(C)n1/N=C/c1ccc2c(c1)OCO2	GRK2 inh 91 | GRK2 CP1 inactive | Aptamer quench SP inactive
COc1ccc(-c2cc(C(=O)N3CCN(c4ncccn4)CC3)c3ccccc3n2)cc1OC	none
O=C(NCCc1ccc(F)cc1)c1cccc2c1C(=O)c1ccc(N3CCC(Cc4ccccc4)CC3)cc1S2(=O)=O	none | GRK2 CP1 inactive | Aptamer quench SP inactive
CCN(Cc1ccc2c(c1)OCCO2)C(=O)CN1C(=O)NC2(CCc3ccccc32)C1=O (stereo unspecified)	none
CCCN(C(=O)c1cccc(-n2cccc2)c1)c1c(N)n(Cc2ccccc2)c(=O)[nH]c1=O	none | GRK2 CP1 inactive | Aptamer quench 37 | Aptamer quench SP inactive
CC1Sc2ccc(S(=O)(=O)CCC(=O)NCc3ccc(Cl)cc3)cc2NC1=O (stereo unspecified)	GRK2 inh 48 | GRK2 CP1 inactive | Aptamer quench SP inactive | GRK2 CP2 inactive | FAM quench SP inactive
CC(=O)Nc1ccc(OCC(=O)NCc2ccccc2)cc1	GRK2 inh 100 | GRK2 CP1 inactive | Aptamer quench SP inactive
CCOc1ccc(Oc2ccc(NC(=O)[C@@H](NC(N)=O)[C@@H](C)CC)cc2)cc1	GRK2 inh 96.0 | GRK2 CP1 inactive | Aptamer quench SP inactive
CCC(=O)Nc1nnc(SCC(=O)Nc2ccc3c(c2)OCCO3)s1	GRK2 inh 68 | GRK2 CP2 inactive | FAM quench SP inactive
Cc1cccc(C)c1N1C(=O)[C@@H]2C(c3ccccc3Cl)=NO[C@@H]2C1=O	none | GRK2 CP2 inactive | FAM quench SP inactive
COc1ccc(OC)c(CN2CCN(C(=O)c3cccc(S(=O)(=O)Nc4ccc(C)cc4)c3)CC2)c1	none
COc1ccc(-n2c(=S)[nH]c3cc(C(=O)NCCCN4CCCC4=O)ccc3c2=O)cc1OC	none
COc1ccc(CNC(=O)Cn2nnc3ccccc3c2=O)cc1	none
CCOC(=O)N1CCN(C(=O)CCC(=O)N2CCOc3ccc(C)cc32)CC1	GRK2 inh 93.0 | GRK2 CP1 inactive | Aptamer quench SP inactive
O=Cc1ccc(OCC(=O)Nc2ccccc2-c2ccccc2)cc1	GRK2 inh 61 | GRK2 CP1 inactive | Aptamer quench SP inactive
O=C(Nc1ccc(F)cc1)N1CCN(c2ncccn2)CC1	GRK2 inh 94.0 | GRK2 CP1 inactive | Aptamer quench SP inactive
CC1CCC(NC(=O)CSc2nnnn2C)CC1 (stereo unspecified)	none
COc1cccc(C2CC(=O)Nc3cc4c(cc32)CCC4)c1 (stereo unspecified)	none
CCCCn1c(N)c(N(CC(C)C)C(=O)c2ccc(OC)c(S(=O)(=O)N3CCOCC3)c2)c(=O)[nH]c1=O	none (no result: GRK2 inh, NTR1 ag, VLA-4 inh, A1 inh)
CCOc1cc(C(=O)N(C)CC(=O)Nc2cccc(F)c2)ccc1OCC(=O)N1CCOCC1	none
CCCCSCCCNC(=O)c1ccc2c(c1)N(CC)C(=O)c1ccccc1S2=O (stereo unspecified)	GRK2 inh 47.0 | GRK2 CP2 inactive | FAM quench SP inactive
Cc1ccc(S(=O)(=O)CCC(=O)NC2CCCC2)cc1	none | GRK2 CP2 inactive | FAM quench SP inactive
CCNC(=O)CN(CCc1ccccc1)S(=O)(=O)c1ccc(OC)cc1	none
COc1ccc(N2C(=O)CC(N3CCN(S(=O)(=O)c4ccc(Cl)cc4)CC3)C2=O)cc1 (stereo unspecified)	none
CCOC(=O)CC(=O)CSc1ccc2nnc(-c3ccc(C)cc3)n2n1	GRK2 inh 100.0 (no result: A1 inh) | GRK2 CP1 inactive | Aptamer quench SP inactive
O=c1c2cc([N+](=O)[O-])ccc2nc(CN2CCN(c3ccccn3)CC2)n1-c1ccccc1F	none
Cc1ccc(NC(=O)c2cccc(S(=O)(=O)N3CCc4ccccc4C3)c2)nc1	none (no result: A1 inh)
CCN(CC(=O)Nc1ccc(NC(C)=O)cc1)C(=O)C1CC(=O)N(CCc2ccc(OC)c(OC)c2)C1 (stereo unspecified)	GRK2 inh 92.0 | GRK2 CP1 inactive | Aptamer quench SP inactive
Cn1c(=O)c2c(ncn2CC(=O)N2CCc3ccccc3C2)n(C)c1=O	GRK2 inh 58 | GRK2 CP1 inactive | Aptamer quench SP inactive
